Source: PubChem BioAssay (National Center for Advancing Translational Sciences (NCATS))
MCF10A rereplic – induces DNA re-replication in MCF 10a normal breast cells. MCF 10A DNA re-replication, Hoechst nuclear intensity, 48 h. Potency, µM (doses to about 46.1 µM), without a hit: at the highest dose activity, positive = re-replication, actives largely listed as activators. actives 2.9% (n = 350,000); note: potency is the fitted concentration of half-maximal effect; % of control where 0% means no effect; nearly all actives have a fitted effect of over 50% in size
SW480 rerep – inducers of DNA re-replication in SW480 colon cancer cells | SW480 DNA re-replication, Hoechst DNA content imaging, 48 h | Potency, µM (titrated, usually from 46.1 µM), for the others: at the highest dose re-replication activation, actives largely listed as activators | actives 1.8% (n = 340,000); note: potency is the fitted concentration of half-maximal effect; % of control where 0% means no effect; nearly all actives have a fitted effect of over 55% in size
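Treated cells incubate 48 hr (37 C, 5% CO2), are stained 40 min with Hoechst, and nuclear fluorescence is enumerated; a rise in nuclei with high DNA signal marks re-replication.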
KCNH2 3.1 inh – inhibitors of human KCNH2 3.1 potassium channel isoform | AID 720553 | activity change, % (tested at about 1.8 µM) | U2OS KCNH2 3.1, thallium flux FluxOr; stronger effect = lower value | actives 0.95% (n = 340,000);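 active = maximum activity change below -70%; inconclusive = maximum activity change from -70% to -50%; inactive = maximum activity change above -50%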;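 note: thallium influx rate constant from kinetic fluorescence after stimulation buffer; % is set by controls: 0 for no effect and ±100 for the full control effect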
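Measured as rate of thallium-driven FluxOr signal in transduced U2OS cells carrying the 3.1 channel, read kinetically for 2 min upon stimulation; values are rate constants scaled to DMSO control wells.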
KB-3-1 cytotox – kills parental KB-3-1 adenocarcinoma cells. actives 1.4% (n = 400,000). AID 1347075. KB-3-1 viability, CellTiter-Glo ATP luminescence, 72 h. Potency, µM (highest dose often 46.1 µM), hits mostly cytotoxic; note: potency is the fitted concentration of half-maximal effect; % is set by controls: 0 for no effect and ±100 for the full control effect; nearly all actives have a fitted effect of over 60% in size
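Cells are dispensed, compounds pinned in, plates held at 37 °C for 72 h, then CellTiter-Glo is added and luminescence read after 10 minutes. Cell line: parental KB-3-1 in phenol-red-free DMEM, 10% FBS.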
KCNH2 WT inh – inhibitors of human wildtype KCNH2 potassium channel; actives 0.37% (n = 340,000); U2OS, BacMam KCNH2, thallium flux FluxOr; stronger effect = lower value; Q12809; activity change, % at 1.84 µM;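 active = maximum activity change below -70%; inconclusive = maximum activity change between -70% and -50%; inactive = maximum activity change above -50%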; note: % is set by controls: 0 for no effect and ±100 for the full control effect
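U2OS cells transduced with wild-type KCNH2 virus are loaded with FluxOr dye for 45 min, and thallium flux is measured in kinetic reads before and after stimulation buffer. Rate constants are normalized to DMSO controls.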
KB-V1 cytotox – KB-V1 MDR subline cytotoxicity; KB-V1 MDR cells viability, CellTiter-Glo, 72 h; Potency, µM (titrated, usually from 46.1 µM), hits mostly cytotoxic; actives 3.4% (n = 400,000); note: potency is the fitted concentration of half-maximal effect; % is set by controls: 0 for no effect and ±100 for the full control effect; nearly all actives have a fitted effect of over 60% in size
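Cytotoxicity toward P-gp-expressing KB-V1 cells was determined as loss of CellTiter-Glo luminescence after 72 h at 37 degrees C. Compounds were tested in quantitative HTS format across a concentration range, with curves fitted to normalized data.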
An asterisk follows results filed as active; i = inactive; ? = inconclusive; / = no result given. In the library only some 7.6% were active in any assay of this set; here they are far more common. Unless noted, calls come from the whole dose curve; as a rule, active = well fitted curve in the direction sought with a large enough effect; inconclusive = small, poorly fitted or top-dose-only effect, or another doubt; inactive = no such curve, though single readings can be large; an effect the other way counts as inactive or inconclusive.

SMILES | MCF10A rereplic | SW480 rerep | KCNH2 3.1 inh | KB-3-1 cytotox | KCNH2 WT inh | KB-V1 cytotox
Cc1ccc(N2C(=O)C(Cl)=C(NCc3ccccc3)C2=O)c(C)c1 | 2% | -6% | -3 | i | 1 | ?
COc1ccc(NC(=O)CC2C(=O)N(c3cccc(OC)c3)C(=O)N2C2CCCCC2)cc1 (stereo not drawn) | 3% | -3% | -6 | i | 19 | 16µM*
CCCC1(CC)C(=O)NC(=O)N=C1N (stereo not drawn) | -3% | 5% | 8 | i | 3 | i
Nc1nc2nc(-c3cccs3)cc(C(F)(F)F)n2n1 | 21µM* | ? | -10 | i | 11 | i
COc1ccc(-c2ccc(C(c3c(C)[nH][nH]c3=O)c3c(C)[nH][nH]c3=O)o2)c([N+](=O)[O-])c1 | 21µM* | ? | 2 | ? | 0 | ?
O=C(Nc1ccc(NC(=O)c2ccc([N+](=O)[O-])o2)cc1Cl)c1ccco1 | 9.2µM* | 2.1µM* | -12 | 18µM* | 13 | i
CCCCn1c(=O)c(CCC(=O)OCC(=O)Nc2ccc(F)c(Cl)c2)nc2ccccc21 | 8% | -5% | 4 | i | 22 | i
Cc1cc(C)cc(NS(=O)(=O)c2ccc3[nH]cc(C(=O)NCCc4ccccc4)c(=O)c3c2)c1 | / | / | / | i | / | ?
Cc1ccc(S(=O)(=O)N2CCOCC2)cc1C(=O)NCCCn1ccnc1 | -1% | -1% | -11 | i | -90* | ?
COc1ccc(/C=C/C(=O)c2c(O)ccc3c(C)cc(=O)oc23)cc1 | 21µM* | -4% | 7 | i | -6 | i
CCc1nc2ccc(C(=O)NCc3ccccc3)cc2nc1CC | 1% | -38% | -6 | i | / | i
CCc1nc(SCC(=O)N2CCCc3ccccc32)c2oc3ccccc3c2n1 | 16µM* | -5% | -13 | ? | 12 | 10µM*
O=C(CS(=O)(=O)c1nc(-c2ccc(Cl)cc2)cn1-c1ccccc1)Nc1cccc(Cl)c1 | / | / | / | 16µM* | / | 16µM*
O=C(N/N=C/c1ccc(-c2ccc(Cl)c(C(=O)O)c2)o1)c1cc2c(ccc3ccccc32)o1 | 21µM* | ? | -6 | i | -5 | i
CCN1C(=O)c2cccc3c(S(=O)(=O)NCc4ccccc4)ccc1c23 | 16µM* | ? | -9 | i | -9 | i
COc1ccc([C@H]2CC(=O)C=C(c3ccc(Cl)cc3C)C2)cc1 | 18µM* | ? | 9 | ? | -4 | ?
CCOC(=O)c1ccc(NC(=O)CCNC(=O)c2ccc([N+](=O)[O-])cc2)cc1 | 6% | -5% | -8 | i | 28 | 15µM*
Cc1c(C)n(CC(O)CN2CCCCCC2)c2ccccc12 (stereo not drawn) | 2% | 1% | -10 | i | 1 | i
CCCNS(=O)(=O)c1ccc(CCC(=O)N2CCN(c3ccc(F)cc3)CC2)cc1 | 24% | -3% | -21 | ? | 0 | 9.2µM*
Cc1cccc(NC(=O)CN2CCN(C(=O)c3cccc(-n4cnnn4)c3)CC2)c1C | 1% | -4% | -7 | i | 26 | i
C/C(=N\NC(=O)c1ccccc1-n1cccc1)c1ccccn1 | / | / | 13 | 10µM* | 1 | i
Cc1ccc2[nH]c(=O)c(CN(CC3CCCO3)C(=S)NCc3ccco3)cc2c1 (stereo not drawn) | 7% | 1% | 8 | i | -12 | i
CCn1cnc2cc(NCc3ccc(Br)cc3)ccc21 | 11% | 0% | -25 | i | 13 | i
O=C(C=Cc1ccc2c(c1)OCO2)c1ccccc1 | 18µM* | ? | -2 | i | 0 | i
O=C(NCCS(=O)(=O)N1CCN(c2ccccc2F)CC1)c1ccc(Cl)cc1 | 13% | -3% | 4 | i | 33 | ?
SMILES | MCF10A rereplic | SW480 rerep | KCNH2 3.1 inh | KB-3-1 cytotox | KCNH2 WT inh | KB-V1 cytotox
Cn1c(Cc2ccccc2)nnc1SCC(=O)NC1CCCC1 | -17% | -2% | 12 | i | 2 | i
COc1cc(N(C)C)c(OC)cc1C=C1C=CC=C1 | / | / | / | i | / | i
COC(=O)[C@@]1(Cc2ccc(F)cc2)[C@H]2c3cc(C(=O)N4CCCC4)n(CCCNc4ncc(C(F)(F)F)cc4Cl)c3C[C@H]2CN1C(=O)c1ccccc1 | 5.8µM* | ? | -36 | i | -4 | i
CCOc1ccc(N2C(=O)CS(=O)(=O)C23C(=O)N(Cc2cccc(Cl)c2)c2ccccc23)cc1 (stereo not drawn) | / | / | / | i | / | i
CCOC(=O)C1=C(C2=CCCCC2)c2ccc(OC)cc2N(S(=O)(=O)C(F)(F)F)C1C(=O)OCC (stereo not drawn) | 16µM* | 10µM* | -10 | i | -2 | i
COc1ccc(C)cc1-n1nnnc1SCC(=O)c1ccc2c(c1)OCCO2 | 11% | 5% | -8 | i | -1 | ?
CCOC(=O)N1CCC(NC(=O)c2cnn(-c3ccc(F)cc3F)c2C2CCN(C(=O)OC(C)(C)C)CC2)CC1 | / | / | / | i | / | i
Cc1nn(Cc2ccc(Cl)cc2Cl)c(C)c1NC(=O)c1nn(C)cc1Cl | -6% | -14% | 9 | ? | -9 | ?
O=[N+]([O-])c1ccc(N/N=C/c2cccc(O)c2)cc1 | 18µM* | ? | -26 | i | -3 | i
Cn1c(/C=C/c2cccc([N+](=O)[O-])c2)c([N+](=O)[O-])c(=O)n(C)c1=O | ? | ? | 1 | ? | -7 | ?
O=S(=O)(c1ccc(Cl)cc1)c1snnc1-c1ccccc1 | ? | ? | 7 | 5.8µM* | -3 | ?
COC(=O)c1ccc(Oc2nc(Nc3ccccc3)nc(N(C)C)n2)cc1 | ? | 13% | 2 | i | -9 | 15µM*
O=c1c2ccccc2nc(/C=C/c2cc(Br)ccc2O)n1CCCO | ? | ? | -3 | 21µM* | 2 | ?
CCNC(=S)N(Cc1ccco1)Cc1cc2cc(OCC)ccc2[nH]c1=O | ? | -34% | -22 | i | 22 | ?
CC(C)(C)c1cc(N2CCOCC2)n2ncc(-c3ccc(Cl)cc3)c2n1 | ? | 16% | -11 | i | 1 | i
Cc1cc(C(=O)N2CCCC(C(=O)c3ccc(Cl)cc3C)C2)no1 (stereo not drawn) | ? | 23µM* | / | i | 17 | ?
NNC(=O)c1csc(-c2ccc(C(F)(F)F)cc2Cl)n1 | 23% | 2% | -3 | i | 1 | ?
